Source: PubChem BioAssay (National Center for Advancing Translational Sciences (NCATS))
KCNH2 3.1 inh = qHTS for Inhibitors of KCHN2 3.1: Mutant qHTS | Potassium voltage-gated channel subfamily H member 2, brain isoform KCNH2 3.1 (human) | U2OS KCNH2 3.1, thallium flux FluxOr; stronger effect = lower value | activity change, % (tested at about 1.8 µM) | 0.95% of 340,000 active;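 active = maximum activity change below -70%; inconclusive = maximum activity change from -70% to -50%; inactive = maximum activity change above -50%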;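 also: thallium influx rate constant from kinetic fluorescence after stimulation buffer; % is scaled to controls: 0 for no effect and ±100 for the full control effect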
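Thallium flux read-out: FluxOr dye with Red40 quencher in HBSS/HEPES, 45 min at RT. Rate constants from kinetic reads were normalized to positive and negative DMSO controls. Cells: U2OS virally expressing the 3.1 isoform.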
KCNH2 WT inh = qHTS for Inhibitors of KCHN2 3.1: Wildtype qHTS. Voltage-gated inwardly rectifying potassium channel KCNH2 (Homo sapiens), Q12809. U2OS, BacMam KCNH2, thallium flux FluxOr; stronger effect = lower value. activity change, % at 1.84 µM. 0.37% of 340,000 active. AID 720551, 2013;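 active = maximum activity change below -70%; inconclusive = maximum activity change between -70% and -50%; inactive = maximum activity change above -50%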; also: % is scaled to controls: 0 for no effect and ±100 for the full control effect
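U2OS cells transduced with wild-type KCNH2 virus are loaded with FluxOr dye for 45 min, and thallium flux is measured in kinetic reads before and after stimulation buffer. Rate constants are normalized to DMSO controls.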
GLS inhibitor = qHTS for Inhibitors of Glutaminase (GLS). Glutaminase kidney isoform, mitochondrial (Homo sapiens), O94925. 0.21% of 410,000 active. GLS enzymatic activity, qHTS titration. Potency, µM (top dose mostly 45.5 µM), for the others: at the top dose activity change, negative = inhibition, usual class: inhibitors; also: potency is read from the fitted curve at half-maximal effect; % is scaled to controls: 0 for no effect and ±100 for the full control effect
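Read-out is an Amplex red fluorescence increase coupled through glutamate oxidase and HRP, measured before and after 30 min room-temperature incubation. hKGA is in 45 mM KH2PO4 (pH 8.2) with 0.02% Tween-20; glutamine added as 1mM solution.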
GLP1R inv ag = qHTS of GLP-1 Receptor Inverse Agonists (Inhibition Mode) | Potency, µM (highest dose often 38.3 µM), inactives show at the highest dose activity change, negative = inhibition, actives largely listed as inhibitors | HEK293 GLP-1R CRE-luciferase, luminescence, 24 h; GLP-1R form is constitutively active | 1.6% of 410,000 active | AID 624417, 2012; also: potency is read from the fitted curve at half-maximal effect; % is scaled to controls: 0 for no effect and ±100 for the full control effect; nearly all actives have a fitted effect of over 55% in size
Target sequence (P43220 whole entry, looked up): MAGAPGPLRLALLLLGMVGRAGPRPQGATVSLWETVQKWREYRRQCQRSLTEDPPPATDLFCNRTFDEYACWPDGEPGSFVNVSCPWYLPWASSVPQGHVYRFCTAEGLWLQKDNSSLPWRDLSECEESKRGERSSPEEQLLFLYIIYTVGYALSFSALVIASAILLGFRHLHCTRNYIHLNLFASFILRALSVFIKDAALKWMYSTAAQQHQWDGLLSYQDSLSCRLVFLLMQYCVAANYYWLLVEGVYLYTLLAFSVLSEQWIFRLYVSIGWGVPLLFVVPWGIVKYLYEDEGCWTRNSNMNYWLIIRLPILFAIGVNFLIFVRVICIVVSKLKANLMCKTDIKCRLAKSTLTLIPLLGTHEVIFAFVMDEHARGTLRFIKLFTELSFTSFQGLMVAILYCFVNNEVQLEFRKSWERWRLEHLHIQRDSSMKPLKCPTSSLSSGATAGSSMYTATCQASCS
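Readout was luciferase luminescence, measured 12 min after detection reagent at room temperature. Beforehand, GLP-1R reporter HEK293 cells had sat 12 h, then received compounds for 24 hr at 37 deg C.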
GLP1R ag = qHTS of GLP-1 Receptor Agonists; Glucagon-like peptide 1 receptor (Homo sapiens), P43220; HEK293 GLP-1R CRE-luciferase, luminescence, 4-6 h; cells express a hypersensitive GLP-1R form; Potency, µM (titrated, usually from 45.6 µM), without a hit: at the top dose activation, most hits filed as activators; 0.007% of 380,000 active; AID 624172, 2012; also: potency is read from the fitted curve at half-maximal effect; % of control where 0% means no effect
GLP1R cytotox = qHTS of GLP-1 Receptor Inverse Agonists: Cytotox Screen. 0.13% of 410,000 active. AID 624418, 2012. HEK293 cAMP-luciferase reporter cells, luminescence, 24 h. Potency, µM (titrated, usually from 38.3 µM), inactives show at the top dose activity change, negative = inhibition, usual class: inhibitors;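 also: loss of luciferase light is scored as toxicity; potency is read from the fitted curve at half-maximal effect; % is scaled to controls: 0 for no effect and ±100 for the full control effect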
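Step one: seed cells (200 cells/uL, DMEM with 10% Nu serum, 1% pen-strep). Step two: 12-hour incubation at 37 deg C. Step three: pin 23 nL compound, incubate 24 hr. Step four: add luciferase reagent, read luminescence 12 min later.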
* marks the source's active call; other numbers are inactive results; ? = inconclusive; . = not tested or not shown; [ ] = another dose, or the depositor's remark. The list is not random: actives were taken first. Their share in the collection is about 2.8%. Unless noted, calls follow the shape of the dose curve; as a rule, active = well fitted curve in the direction sought with a large enough effect; inconclusive = small, poorly fitted or top-dose-only effect, or another doubt; inactive = no such curve, though single readings can be large; an effect the other way counts as inactive or inconclusive.

SMILES	KCNH2 3.1 inh	KCNH2 WT inh	GLS inhibitor	GLP1R inv ag	GLP1R ag	GLP1R cytotox
COc1ccc(CN(C)C(=O)c2cc(-c3ccccc3)nc3ccc(C)cc23)c(OC)c1	-16	-10	-1%	5.6µM*	0%	?
CCC(CC)C(=O)Nc1cccc(-c2nc3cccnc3s2)c1C	.	.	4%	6%	.	0%
CN(C)CCCNc1ncnc2c1c(-c1ccccc1)cn2-c1ccccc1	21	14	0%	4µM*	11%	?
CN(Cc1cccs1)C(=O)COc1cccc(-n2cnnn2)c1	-15	-78*	?	5%	-3%	-6%
Cc1cc(-c2ccc(S(=O)(=O)Nc3ccc(Cl)cc3C)cc2)on1	.	.	2%	?	.	-30%
CCC(CC)c1nn2c(=O)cc(COc3ccc(NC(=O)c4ccc(Cl)cc4)cc3)nc2s1	.	.	4%	-20%	-1%	-11%
COc1ccccc1C(c1nnnn1CCc1ccccc1)N1CCN(c2ccccc2)CC1 (configuration not stated)	1	-4	19%	8%	4%	-7%
COc1ccc(CN(C)C(=O)COc2cccc(-n3cnnn3)c2)cc1OC	10	-6	-6%	51%	25%	1%
CCn1cc(C(=O)OCC(=O)Nc2cc(Cl)ccc2OC)c(=O)c2ccc(C)nc21	.	.	-25%	5%	-4%	3%
O=C(CC1N=C2c3ccccc3N=C(SCc3ccc(Cl)cc3)N2C1=O)NCCc1ccccc1 (configuration not stated)	.	.	6%	8%	.	8%
CCC(C)CCN1C(Nc2ccccc2)=NC[C@@H]1Cc1ccccc1 (some centres not stated)	-49	67	0%	?	18%	?
CN(C)CCNc1ncnc2c1cnn2-c1ccc(Cl)cc1	10	9	-18%	3.2µM*	-14%	?
Cc1ccc2c(c1)C(c1ccccc1)N(C(=O)COc1ccc(Cl)cc1Cl)CC(=O)N2 (configuration not stated)	.	.	0%	?	.	-11%
CC1=C(C(=O)Nc2cccnc2)C(c2ccccc2)n2nc(SCc3ccccc3Cl)nc2N1 (configuration not stated)	.	.	5%	17%	-1%	5%
COc1cc(OC)cc(C(=O)NCCc2csc(-c3ccc(C(F)(F)F)cc3)n2)c1	.	.	-4%	10µM*	.	2%
Cc1cc(Nc2cccc(Cl)c2Cl)n2ncnc2n1	-3	-222*	1%	87%	-2%	-10%
CN1CCN(C(=O)Cn2ncc3c4ccccc4n(Cc4ccc(Cl)cc4)c3c2=O)CC1	.	.	5%	?	.	-9%
COc1ccccc1CN1C(=O)c2cccc3cccc(c23)C1=O	-4	-3	7.9µM*	19%	12%	0%
O=C(NCc1nc2ccccc2[nH]1)C1=C[C@@H](C2CCCCC2)C[C@@H](OCCCCO)O1	-75*	10	1%	25%	-5%	-17%
CCOc1ccc(NC(=O)CN(C)C(=O)CCNC(=O)c2ccc(Br)cc2)cc1OCC	0	6	1%	14%	0%	14%
COc1cc(OC)c(Nc2c3c(nc4nc(-c5cccs5)nn24)CCCC3)cc1Cl	.	.	2%	?	.	1%
CCOc1ccc(/C=C/c2nc(C#N)c(NC(C)CC)o2)cc1 (configuration not stated)	.	.	5%	-22%	.	-18%
O=C(Cc1ccccc1)NNc1ccc2ccccc2c1	-1	-4	11%	0.56µM*	-1%	-15%
Cc1onc(-c2ccccc2Cl)c1C(=O)Nc1nc2c(s1)CCCC2	0	-4	0%	10µM*	-7%	-1%
Cc1c(CCOC(=O)c2ccc([N+](=O)[O-])cc2)sc[n+]1CC(=O)c1ccccc1	8	-18	3%	7%	11%	-7%
SMILES	KCNH2 3.1 inh	KCNH2 WT inh	GLS inhibitor	GLP1R inv ag	GLP1R ag	GLP1R cytotox
C[C@H](NC(=O)c1nc[nH]c1C(=O)N[C@H](C)c1ccccc1)C(=O)OC(C)(C)C	.	.	-3%	12%	2%	-27%
COc1cccc(-n2cc(CN(C)Cc3nc(Cc4cccc(F)c4)no3)cn2)c1	-20	2	1%	10µM*	0%	-6%
O=C(c1ccc2c(c1)OCO2)C1CCCN(Cc2ccc(OC(F)F)cc2)C1 (configuration not stated)	-94*	-8	-3%	?	11%	-9%
COc1ccc(C2NC(c3ccc(OC)cc3)C(c3ccccc3)C(=O)C2c2ccccc2)cc1 (configuration not stated)	10	2	-8%	5.6µM*	0%	23%
CCCN1CCC(=O)N([C@H](CSc2ccc(C)cc2)Cc2ccccc2)CC1	-101*	17	5%	?	17%	-12%
CN1CCN(C(=S)c2cn(Cc3ccc(F)cc3)c3ccccc23)CC1	-14	-6	6%	10µM*	10%	-7%
Nc1ncn(C(=S)Nc2ccccc2)n1	-4	-3	13%	?	-1%	4.5µM*
O=C(OCC1OC(n2cnc3c(N(C(=O)c4ccccc4)C(=O)c4ccccc4)ncnc32)C(O)C1F)c1ccccc1 (configuration not stated)	-86*	-4	-1%	-14%	-2%	-19%
O=C(Nc1ccc(F)cc1F)NC1CCN(Cc2c(F)cccc2Cl)CC1	3	7	0%	8.9µM*	10%	-2%
OC(c1cc(-c2cccc(Cl)c2)nc2ccccc12)C1CCCCN1 (configuration not stated)	-15	3	-17%	1.4µM*	-4%	10µM*
COc1cc(NS(=O)(=O)c2ccc(N)cc2)nc(C)n1	.	.	-2%	.	1%	.
CN1CCN(c2ccccc2NC(=O)c2ccc(OCc3ccccc3)cc2)CC1	-21	-1	7%	11µM*	13%	?
CN(C1CCS(=O)(=O)C1)S(=O)(=O)c1cccs1 (configuration not stated)	-18	3	-10%	-7%	2%	-5%
